Laboratory results taken from PubChem BioAssay (Tox21).
Values without a mark were called inactive. Inconclusive results are not listed. Where a call stands in place of a potency, no number is given. Calls of active or inactive are those of the source. Unless noted, calls come from the whole dose curve; as a rule, active = well fitted curve in the direction sought with a large enough effect in the repeat runs; inconclusive = weak or mixed curves; inactive = no such curve, though single readings can be large; an effect the other way counts as inactive or inconclusive.

Key:
[1] = qHTS assay for small molecule agonists of the p53 signaling pathway (AID 651631; calls by dose curve; note: nearly all actives have a fitted effect of over 15% in size; note: potency is the fitted concentration of half-maximal effect)
How it was run: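 Stably transfected HCT-116 cells (beta-lactamase behind p53 response elements) get compounds after a 5 h settling period; 16 h later at 37 °C, FRET substrate is loaded and fluorescence read after 2 h.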

[2] = qHTS assay for small molecules that induce genotoxicity in human embryonic kidney cells expressing luciferase-tagged ATAD5 (AID 651632); note: nearly all actives have a fitted effect of over 15% in size; note: potency is the fitted concentration of half-maximal effect
How it was run: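 Cells were seeded at 2,000 per well, dosed with compound, and incubated 16 hr at 37C in 5% CO2. Luciferase activity was then quantified after a 30 min room-temperature incubation with Amplite.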

[3] = qHTS assay for small molecule agonists of the p53 signaling pathway - cell viability (AID 651633; calls by dose curve; note: nearly all actives have a fitted effect of over 30% in size; note: potency is the fitted concentration of half-maximal effect)
How it was run: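 p53RE-bla cells were treated with compound for 16 hours at 37 C. Cytotoxicity was then measured as CellTiter-Glo luminescence after 30 min at room temperature.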

[4] = qHTS assay for small molecules that induce genotoxicity in human embryonic kidney cells expressing luciferase-tagged ATAD5 - cell viability (AID 651634; calls by dose curve; note: nearly all actives have a fitted effect of over 25% in size; note: potency is the fitted concentration of half-maximal effect)
How it was run: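 Cells (HEK293T, luciferase-tagged ATAD5) are seeded at 2,000 per well, dosed with compound or DMSO vehicle, and incubated 15.5 hr at 37C and 5% CO2. CellTiter-Fluor is added for 30 min before fluorescence is measured.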

[5] = qHTS assay for small molecule disruptors of the mitochondrial membrane potential - cell viability (AID 720634; calls by dose curve; note: nearly all actives have a fitted effect of over 20% in size; note: potency is the fitted concentration of half-maximal effect)
How it was run: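 Cytotoxicity was measured by ATP quantitation in HepG2 wells that had first been treated with compound for 1 hr and stained with m-MPI dye; CellTiter-Glo incubation was 30 min at room temperature.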

[6] = qHTS assay to test for compound auto fluorescence at 590 nm (red) in HepG2 cells (AID 720674)
How it was run: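 HepG2 cells, 2,000 per well in MEM with 10% FBS, attached overnight at 37 C, then got 23 nL compound or DMSO. After 1 hr at 37 C, 5% CO2, red fluorescence was read at 540/590 nm against Rose Bengal sodium as reference.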

[7] = qHTS assay to test for compound auto fluorescence at 535 nm (green) in HepG2 cells (AID 720675)
[8] = qHTS assay to test for compound auto fluorescence at 460 nm (blue) in HEK293 cells (AID 720678)
How it was run: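 Auto fluorescence in the blue band was quantified as triamterene equivalency. HEK293 cells were seeded at 2,000/well, dosed after a 4-5 hr attachment, and kept overnight at 37C before the 405/460 nm reading.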

[9] = qHTS assay to test for compound auto fluorescence at 590 nm (red) in HEK293 cells (AID 720679)
How it was run: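 Autofluorescence equivalency to Rose Bengal sodium, 540/590nm, in HEK293 cells exposed overnight to 23 nL compound per well.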

[10] = qHTS assay for small molecule disruptors of the mitochondrial membrane potential (AID 720635); note: potency is the fitted concentration of half-maximal effect
How it was run: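 HepG2 cells exposed to compound 1 hr at 37C, then Mito-MPS dye 30 min. Ratio read of aggregate (540/590 nm) versus monomer (490/535 nm) fluorescence.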

SMILES	Potency [1]	Potency [2]	Potency [3]	Potency [4]	Potency [5]	outcome [6]	outcome [7]	Potency [8]	outcome [9]	Potency [10]	fluorescence, relative to Rose Bengal [6]	fluorescence, % of fluorescein control [7]	fluorescence, % of triamterene [8]	fluorescence, % of fluorescent control [9]
C1CCC2CCCCC2C1 (centres undefined)	inactive	inactive	inactive	inactive	inactive	inactive	inactive	inactive	inactive					
COC(=O)N(C(=O)N1CO[C@@]2(C(=O)OC)Cc3cc(Cl)ccc3C2=N1)c1ccc(OC(F)(F)F)cc1	46.9 µM (active)	inactive	inactive	inactive	3.32 µM (active)	inactive	inactive	inactive	inactive	13.2 µM (active)				
CCN(CC)c1c([N+](=O)[O-])cc(C(F)(F)F)c(N)c1[N+](=O)[O-]	inactive	inactive	inactive	inactive		inactive	inactive	inactive	inactive	24.3 µM (active)				
Clc1ccc(-c2ccc(Cl)c(Cl)c2Cl)c(Cl)c1Cl	58.2 µM (active)	inactive	65.3 µM (active)	inactive		inactive	inactive	inactive	inactive					
CCN	inactive	inactive	inactive	inactive	inactive	inactive	inactive	inactive	inactive	inactive				
CC(C)OC(=S)S	inactive	inactive	inactive	inactive	inactive	inactive	inactive	inactive	inactive					
FC(F)(F)c1cccc(C2=CCN(CCc3ccc4ccccc4c3)CC2)c1	inactive	inactive	inactive	inactive	inactive	inactive	inactive	inactive	inactive					
CN(C)CCc1c[nH]c2ccc(O)cc12	inactive	inactive	inactive	inactive		inactive	inactive	inactive		inactive				
O=CC(Br)(Br)Br	13.6 µM (active)	9.66 µM (active)	inactive	30.5 µM (active)		inactive	inactive	inactive	inactive	30.5 µM (active)				
CCOC(=O)OC1=C(c2cc(C)ccc2C)C(=O)NC12CCC(OC)CC2 (centres undefined)	68.5 µM (active)	inactive		inactive	10.9 µM (active)	inactive	inactive	inactive	inactive	21.7 µM (active)				
C[C@]12CC[C@@H]3c4ccc(OC(=O)N(CCCl)CCCl)cc4CC[C@H]3[C@@H]1CC[C@@H]2O	21.1 µM (active)	inactive	inactive	inactive	inactive	inactive	inactive	inactive	inactive	inactive				
CC(c1ccc(O)cc1)c1ccc(O)cc1	inactive	inactive	inactive	inactive	inactive	inactive	inactive	inactive	inactive	25.6 µM (active)				
CCCN(CCC)CCc1c[nH]c2ccccc12	inactive	inactive	inactive	inactive		inactive	inactive	inactive	inactive					
Cc1ccc(OP(=O)(Oc2ccccc2)Oc2ccccc2)cc1	inactive	inactive	inactive	inactive		inactive	inactive	inactive		0.983 µM (active)				
FC(Cl)(Cl)Cl	inactive	inactive	inactive	inactive		inactive	inactive	inactive	inactive					
Nc1ccccc1C(=O)Oc1ccc2ccccc2c1	inactive	5.45 µM (active)	inactive	inactive		inactive	inactive	inactive	inactive	61.1 µM (active)				
O=C(CCl)C(Cl)Cl	13.8 µM (active)	inactive	inactive	55 µM (active)	49 µM (active)	inactive	inactive	inactive	inactive	61.7 µM (active)				
Cc1cc(C(C)(C)c2cc(C)c(O)c(C)c2)cc(C)c1O	29.6 µM (active)	inactive	59.1 µM (active)	inactive	29.6 µM (active)	inactive	inactive	inactive	inactive	18.7 µM (active)				
O=c1oc2ccccc2c(O)c1Cc1c(O)c2ccccc2oc1=O	0.639 µM (active)	inactive	0.507 µM (active)	inactive							-0.349% [at 18.6 µM]	0.0236% [at 18.6 µM]	0.108% [at 18.6 µM]	-0.0848% [at 18.6 µM]
CC(C)[C@H](C(=O)O[C@H](C#N)c1cccc(Oc2ccccc2)c1)c1ccc(Cl)cc1	inactive	inactive	inactive	inactive		inactive	inactive	inactive		30.6 µM (active)				
